Measurements taken from the supplement of paper PMC6555819.

The sequences below were run on RARb homodimer (NR concentration 270 nM) (assay: PBM binding z-score (relative to random genomic background probes); higher = stronger binding; sequences stand for … in GC…GCGATTGACAGCGTAGAATGAAGG).
Method in brief: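 Scanned fluorescence from custom Agilent 4×180K protein-binding microarrays was regression-normalized. Binding z-scores use random background probes as reference. Ligand-free nuclear receptor dimers were incubated on the arrays for 1 h and detected with antibodies against each partner (one per run).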

Sequence | PBM binding z-score
TCTCGGAGGACACGAAAGGTCAGATCTCGACATC | 4.71
CCTCGGAGGACAGAGGGTCAGAGCTGTCCGCTTT | 2.47
ATCTCTAGGTAAGACTCAGTTTAGTGAAGAACGC | 0.134
ATCGAAAGGTCGAAGGTGAGTATCCCCACCCGAA | 2.43
AATACAGGGGCATCGTAGGCCAGAGTACGCACAG | 1.13
CGTCCAAGGTCAAGTTCAGTGAAAGAGACTCGAA | 4.68
CGTCCAAGGCCAGCAGGTCAGTGAAAGCGACGTG | 2.34
GATACAGGGTCAAGGCTAGAGTACGCGTATTGAT | 3.75
TGTCTAAGTTCAAAGGTAACGTAAGTATCCACAC | 2.69
TCAGACAGGTGAATGTAACTCAGGTACGCAGTCG | 0.305
TGAATGAGGGTATAAGATCAGGGAACGTTGCAAA | -0.0361
CCTATCAGTTGACCATAAGGGCAACCGAAGCTCG | 1.93
CCTTACGGGTCACTGACACGTTATAGCATTTGGA | 2.9
CCAGACAGGTGAGAAGATAACTCAGCCTCGATTA | -0.0712
CAAACTAGGTCACCAAAGGTCAAAGTCGAATGAC | 5.94
CAGCCTAGGTCAGGGCCGGTATAGGAGGAACGTT | 2.41
AGAATGAGGTTATACGTAGATCAGGCAAGAAAGT | 0.646
GCAGACAGGTGAAACGCATGTAACTCAGGGTGGC | -0.102
TCTATTAGTTGATTAGGGCACCCGAAACAGCGGA | 0.537
AGTCAACGTTCATCTAGGTAACGTAAGATATGCT | -0.148

Sequence | PBM binding z-score
GCTTGAAGATCAAGGTTAAGAAAGACTAAGCTAA | 0.0789
AGAATGACGTTATTAAGATCAGGGAATTGCGGTC | -0.448
TAGCCTAGGTCATGCGGTCCAGTATAGTGTCGGC | 3.08
CAAACTAGGTCACTGGAAGGTCAAAGTCCGCATG | 5.21
TCTCGGAGGACACGAAAGGTCAGAGCCCGACATC | 4.82
CCTTACGGGTCAAGGTTCTAGCACGGGTGGTACG | 3.2
ACCGACAGGTGAGTGAAGGTAACTCAGCTGGACG | -0.286
TCTATTACTTGATTAGGGCAACCGAAACAGCGGA | 0.543
CCTGCTAGGTCAATGGTCAGCAAAAGCAGCTCGC | 2.84
CCTATTAGTTGACCATAAGGGGAACCGAAGCTCG | 0.9
ACTAGTTGGTCAGCTGAAGTCACACACAATTCGG | 0.741
TCTTGTAGATCAATAGAGGTTCAGAAAGTGCGCT | 0.168
CTGCCTAGGTCAGGGCCAGTATAGGAGGAACGTT | 2.43
ACTCGGAGGACAAAGGTCAGAGCCACGCCAGTGA | 4.56
CGAACGAGGGCGTGAGTTGATAGCAAATGCCGAT | -0.277
GGTACAGGGTCAGCTAGAGGCCAGAGTATGGAAA | 3.27
TCTATTAGTTGAAGGGCTACCGACGAGTCCGTTT | 0.0763
AGAATGAGCTTATTAAGATCAGGGAATTGCGGTC | -0.66
ACAGACAGGTGATGAAGGTGACTCAGGCTATCAT | 1.34
ATCTCTAGGTAAAGTTCAGTGAGAGATCGATAGA | 2.43
